The list is not random: actives were taken first. Their share in the collection is about 3.5%.
MITF primary – MITF inhibitors, primary screen, biochemical, AlphaScreen, human | Microphthalmia-associated transcription factor (Homo sapiens), O75030 | AlphaScreen MITF homodimerization, bead proximity signal | inhibition, % at 2.6 µM | 650,000 compounds, 0.91% hits; in the data active = inhibition above about 50%;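 also: 0% = vehicle wells with protein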
GPR151 ag – activators of human GPR151, primary screen, cell-based, PathHunter beta-arrestin, luminescence; G-protein coupled receptor 151 (Homo sapiens), Q8TDV0; PathHunter beta-arrestin GPR151 cells; activation, % at 11.2 µM; 650,000 compounds, 1% hits; in the data active = activation above about 4.9%;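 also: 0% = median of compound wells and 100% = cells with positive control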
TEAD-YAP block – TEAD-YAP interaction inhibition, primary screen, TEAD-YAP interaction inhibitor project, luminescence, HEK-TIYL cells. TEAD-Gal4/YAP UAS-luciferase luminescence. inhibition, % at 9.12 µM. 640,000 compounds, 1.4% hits. AID 1259422, 2018; in the data active = inhibition above about 32%;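 also: 0% = median of test compound wells and 100% = reference inhibitor wells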
FBW7 act – FBW7 E3 ligase activators, primary screen, biochemical, AlphaScreen, human | AID 1259310, 2017 | AlphaScreen FBW7–phospho-cyclin E peptide binding, activator screen | normalized activity (activation), % at 26.1 µM | F-box/WD repeat-containing protein 7 (Homo sapiens), Q969H0 | 650,000 compounds, 0.13% hits; in the data active = normalized activity above about 1.9%;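 also: purified mutant Fbw7 with reduced substrate affinity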
Target sequence (Q969H0 whole entry, looked up): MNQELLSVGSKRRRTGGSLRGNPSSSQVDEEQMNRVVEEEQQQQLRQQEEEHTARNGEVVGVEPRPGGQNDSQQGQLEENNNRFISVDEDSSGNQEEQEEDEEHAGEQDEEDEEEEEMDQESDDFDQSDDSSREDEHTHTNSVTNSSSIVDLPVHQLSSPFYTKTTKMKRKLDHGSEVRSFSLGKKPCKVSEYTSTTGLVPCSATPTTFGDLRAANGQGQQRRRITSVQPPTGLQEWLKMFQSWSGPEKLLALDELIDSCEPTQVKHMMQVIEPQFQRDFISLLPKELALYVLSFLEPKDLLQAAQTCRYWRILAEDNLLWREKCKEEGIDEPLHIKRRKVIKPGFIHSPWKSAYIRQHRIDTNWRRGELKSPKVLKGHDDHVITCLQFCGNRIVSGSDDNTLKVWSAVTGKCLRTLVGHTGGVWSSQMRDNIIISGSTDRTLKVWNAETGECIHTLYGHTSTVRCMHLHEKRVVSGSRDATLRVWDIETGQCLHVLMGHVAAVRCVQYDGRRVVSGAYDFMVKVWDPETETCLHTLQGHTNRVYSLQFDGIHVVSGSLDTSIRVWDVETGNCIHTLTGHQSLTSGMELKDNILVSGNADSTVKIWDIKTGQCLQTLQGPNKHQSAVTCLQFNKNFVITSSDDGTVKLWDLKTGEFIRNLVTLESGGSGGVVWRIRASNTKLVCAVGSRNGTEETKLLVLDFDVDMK
MITF inh conf – MITF inhibitors, retest of hits, confirmation, biochemical, AlphaScreen, triplicate; AlphaScreen MITF homodimerization, biotin/His-MITF beads; 4,700 compounds, 16% hits; shares compounds with MITF primary; inhibition, % at 2.6 µM;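 active = inhibition above a cutoff derived from the DMSO control wells, cut at about 28% in these data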;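 also: 0% = MITF dimer wells with DMSO only; inhibitors lower the bead chemiluminescence by keeping MITF from dimerizing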
AS interf DR – AlphaScreen optical interference compounds, dose response, counter-screen, biochemical, HTS | shares compounds with MITF primary | AlphaScreen optical interference counterscreen, cell-free | IC50, µM | 480 compounds, 6% hits | AID 1259373, 2018; call rule not given here
AlphaScreen intf2 – AlphaScreen optical interference compounds, counter-screen for MITF inhibitor project, biochemical, triplicate | LysRS AlphaScreen counterscreen, signal interference | 4,700 compounds, 7.6% hits | shares compounds with MITF primary | inhibition, % at 2.6 µM;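 active = inhibition above a cutoff derived from the DMSO control wells, cut at about 30% in these data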
GPR151 confirm – GPR151 activators, triplicate retest, confirmation, cell-based, PathHunter beta-arrestin, luminescence. shares compounds with GPR151 ag. GPR151 PathHunter beta-arrestin cells, 90 min; % of EA-reagent control over plate median. activation, % at 11.2 µM. 6,700 tested, under 10 active;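 active = mean percent activation across replicates above the confirmation screen cutoff of 4.91%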
GPR119 counter – GPR119 activators in beta-arrestin cells, counter-screen for GPR151 activator project, cell-based, PathHunter beta-arrestin, luminescence, triplicate; 90 min; 0 = compound-well median, 100 = enzyme-acceptor control; shares compounds with GPR151 ag; AID 1508611, 2020; 6,700 compounds, 0.3% hits; activation, % at 11.2 µM;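 active = mean percent activation in the counterscreen above 29.09%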;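 also: counterscreen on off-target GPR119 to flag nonselective hits from the GPR151 activator screen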
* = called active by the depositor; nt = no result shown.

SMILES	MITF primary	GPR151 ag	TEAD-YAP block	FBW7 act	MITF inh conf	AlphaScreen intf2	GPR151 confirm	GPR119 counter	others
O=C(Cn1c2ccccc2n2nc(-c3cccs3)nc12)c1ccccc1	-3	1	-7	0	nt	nt	nt	nt
CCc1cc(OCCN2CCN(CC)CC2)ccc1Cl	70*	7.0*	-1	0	8	17	-1	-9
COc1cc(CN2CCN(Cc3ccc(Br)cc3)CC2)cc(OC)c1	82*	6.1*	-5	0	11	6	-1	-10
N#Cc1nc(COc2ccccc2Cl)oc1NCCCn1ccnc1	96*	18*	0	0	-4	5	0	-6
COC(=O)/C=C1\S/C(=N\N=C\c2ccc3c(c2)OCO3)NC1=O	-1	-1	-2	0	nt	nt	nt	nt
COc1ccc(CN2CCN(Cc3cc(OC)cc(OC)c3)CC2)cc1	77*	17*	-1	0	-6	1	-1	-13
N#CCSc1nc2ccccc2c(=O)n1Cc1ccc2c(c1)OCO2	3	5.1*	-1	0	nt	nt	0	-1
COc1ccc(OCCn2cc(/C=C(\C#N)C(=O)NC3CC3)c3ccccc32)cc1	-7	0	15	0	nt	nt	nt	nt
CCCN(CC1CC1)C(=O)C1CCN(Cc2ccc(C)cc2)CC1	53*	5.2*	3	0	12	7	-1	-2
COCCN(Cc1cc2cc3c(cc2nc1Cl)OCO3)C(=O)Nc1cccc(F)c1	-3	-1	4	0	nt	nt	nt	nt
O=[N+]([O-])c1cccc(Cl)c1CSc1nnnn1-c1ccccc1	7	6.2*	7	0	nt	nt	0	2
Brc1c(OCCCN2CCNCC2)ccc2ccccc12	56*	18*	-18	0	6	-1	0	-5
Cc1ccc(C)c(OCCSc2nnc(-c3ccncc3)n2C)c1	18	0	1	0	nt	nt	nt	nt
Clc1cccc(CN2CCOCC2)c1Cl	60*	9.9*	2	0	-6	-8	0	6
c1cnc2nc(SCc3cn4ccccc4n3)[nH]c2c1	68*	6.8*	0	0	10	0	0	7
Cc1ccccc1S(=O)(=O)Cc1ccc(C(=O)N2CCCCC2)o1	8	0	-2	0	nt	nt	nt	nt
CCCCN(C)C(=O)C(CC)NS(=O)(=O)c1ccc(OC)cc1 (stereo unspecified)	7	-1	13	0	nt	nt	nt	nt
C=CCSc1nc2sc3c(c2c(=O)n1-c1ccc(C)cc1)CCCCC3	11	1	0	0	nt	nt	nt	nt
O=C(c1ccncc1)N1CCN(Cc2cccnc2)CC1	68*	9.0*	7	0	-18	-5	0	15
CCN1CCN(CCOc2ccc(Cl)c(C)c2C)CC1	75*	7.7*	0	0	13	11	1	1
CNc1cc(N2CCN(S(=O)(=O)c3ccccc3)CC2)ccc1[N+](=O)[O-]	2	1	5	0	nt	nt	nt	nt
CCn1ccnc1CN1CCN(Cc2cccc(OC)c2)C(CCO)C1 (stereo unspecified)	53*	18*	-9	0	28*	16	0	2	AS interf DR=>6.5
COCCNCCCOc1c(C)cccc1C(C)(C)C	19	0	5	0	nt	nt	nt	nt
O=C(Nc1cc(Cl)ccc1Cl)c1cc(S(=O)(=O)NC2CCCC2)ccc1F	9	0	12	0	nt	nt	nt	nt

Screening results: PubChem BioAssay, The Scripps Research Institute Molecular Screening Center
